The supplement of paper PMC10646978
± gives the standard deviation.

Columns and labels:
Details in all cases: modulator concentration 10 µM
[1] = tested on: RAW-Dual (murine macrophage reporter line); assay: NF-kB reporter (SEAP) activity fold change vs agonist alone; higher = enhanced NF-kB activity
Outline: (§1)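 In 384-well plates holding 50 000 RAW-Dual murine macrophage reporter cells per well, compound at 10 μM final was pre-incubated for 1 hour at 37 °C, after which a PRR agonist was added overnight. Supernatant SEAP read with QUANTI-Blue at 620 nm absorbance reported NF-κB, and Lucia luciferase read with QUANTI-Luc luminescence reported IRF. Fold change values come from dividing each reporter signal by the mean of agonist-only control wells on the same plate, averaged over replicate plates with propagated errors.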

[2] = tested on: RAW-Dual (murine macrophage reporter line); assay: IRF reporter (Lucia luciferase) activity fold change vs agonist alone; higher = enhanced IRF activity
Outline: as §1

[3] = tested on: RAW-Dual (murine macrophage reporter line); assay: viability score (confluency relative to resting cells, overnight) (fraction); higher = more viable, active = viable (0.7 or more)
Outline: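 Two confluency masks, generated with IncuCyte software over all imaged wells, were applied to IncuCyte images of RAW-Dual macrophages. The cells, in 384-well plates, had been exposed overnight to 10 μM final compound. The viability score is confluency as a fraction of resting cells, and a compound met the cutoff only with both masks above 70% of resting cells.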

[4] = agonist: CpG ODN 1826 0.5 ug/mL

Row | Structure (SMILES) | NF-kB reporter [1, 4] | NF-kB reporter ([1]; agonist: LPS 0.1 ug/mL) | NF-kB reporter ([1]; agonist: MPLA […]) | IRF reporter ([2]; agonist: 3'3'-cGAMP 10 ug/mL) | IRF reporter ([2]; agonist: LPS 0.1 ug/mL) | IRF reporter ([2]; agonist: MPLA […]) | viability score [3]
1 | Cc1cccc(NC(=O)CSc2nc(N3CCCCC3)nc3ccccc23)c1 | 0.963 ± 0.088 | 1.11 ± 0.092 | 0.98 ± 0.13 | 0.955 ± 0.055 | 1.22 ± 0.13 | 1.43 ± 0.26 | 0.993 (active)
2 | COc1cc(O)c(C(=O)Nc2nc(C(=O)NCCN(C(C)C)C(C)C)cs2)cc1OC.Cl.O.O.O | 1.01 ± 0.098 | 0.966 ± 0.13 | 0.968 ± 0.022 | 0.96 ± 0.064 | 1 ± 0.11 | 1.05 ± 0.18 | 0.997 (active)
3 | CN1CCN(C2CC(=O)N(c3ccc(N4CCOCC4)cc3)C2=O)CC1 (centres undefined) | 0.963 ± 0.079 | 0.945 ± 0.096 | 0.864 ± 0.065 | 1.01 ± 0.025 | 1.37 ± 0.11 | 1.13 ± 0.29 | 1.01 (active)
4 | O=c1[nH]c(=O)n([C@H]2C[C@H](O)[C@@H](CO)O2)cc1F | 1.65 ± 0.14 | 1.02 ± 0.12 | 1.11 ± 0.028 | 0.75 ± 0.042 | 0.923 ± 0.083 | 0.863 ± 0.067 | 0.669 (inactive)
5 | COc1ccc(-c2ccc(OCCNC(=O)Cc3ccc(Br)cc3)nn2)cc1 | 0.959 ± 0.049 | 1.08 ± 0.084 | 0.908 ± 0.055 | 1.02 ± 0.085 | 1.09 ± 0.2 | 1.07 ± 0.31 | 1 (active)
6 | O=C(c1cc(C(F)(F)F)cc(C(F)(F)F)c1)N1CCOCC1CO (centres undefined) | 0.94 ± 0.053 | 1.03 ± 0.12 | 0.869 ± 0.099 | 0.969 ± 0.072 | 1.04 ± 0.092 | 0.989 ± 0.38 | 0.999 (active)
7 | COc1ccc(C(C)NC(=O)CCc2nnc3ccc(-c4ccc(C)c(C)c4)nn23)cc1OC (centres undefined) | 1.3 ± 0.23 | 1.06 ± 0.083 | 1.4 ± 0.38 | 0.301 ± 0.14 | 0.963 ± 0.088 | 0.623 ± 0.089 | 1.01 (active)
8 | Cc1c(-c2ccccc2)nc2ccccc2c1C(=O)N1CCCC1 | 1.09 ± 0.095 | 1.13 ± 0.087 | 1.1 ± 0.069 | 1.01 ± 0.035 | 1.62 ± 0.18 | 1.24 ± 0.13 | 1.01 (active)
9 | O=C(NC(=S)Nc1cccc([N+](=O)[O-])c1)c1cccc(I)c1 | 0.944 ± 0.1 | 1.08 ± 0.072 | 0.985 ± 0.044 | 0.794 ± 0.1 | 1.09 ± 0.14 | 1.02 ± 0.17 | 1 (active)
10 | CCOC(=O)Cc1nnnn1C | 0.888 ± 0.27 | 1.02 ± 0.11 | 1.01 ± 0.14 | 1 ± 0.026 | 1.14 ± 0.15 | 1.17 ± 0.13 | 1 (active)
11 | Cc1cc(C(O)CNC(=O)c2ccc(C(F)(F)F)nc2)c(C)o1 (centres undefined) | 1.25 ± 0.083 | 1.05 ± 0.085 | 1.01 ± 0.029 | 0.965 ± 0.049 | 1.04 ± 0.053 | 1.16 ± 0.11 | 1 (active)
12 | COC(c1ccccc1)(c1ccccc1)C(Oc1nc(C)cc(C)n1)C(=O)O (centres undefined) [Prestw-1497] | 0.986 ± 0.077 | 0.945 ± 0.07 | 0.936 ± 0.091 | 1.09 ± 0.052 | 1.31 ± 0.18 | 1.44 ± 0.32 | 1.05 (active)
13 | C(#Cc1ccc(C=Nc2nccs2)cc1)c1ccccc1 | 0.714 ± 0.18 | 0.935 ± 0.17 | 0.892 ± 0.1 | 0.176 ± 0.029 | 1.09 ± 0.16 | 1.15 ± 0.17 | 0.997 (active)
14 | CC(C)N(C(=O)c1ccc(C(=O)NCc2ccc(S(N)(=O)=O)cc2)cc1)C(C)C | 0.974 ± 0.057 | 1.07 ± 0.079 | 0.909 ± 0.072 | 0.961 ± 0.033 | 1.51 ± 0.12 | 1.21 ± 0.18 | 1 (active)
15 | Cc1cc(OCCCOc2cccc3cccnc23)ccc1Cl | 0.752 ± 0.06 | 1.02 ± 0.058 | 0.864 ± 0.052 | 0.998 ± 0.025 | 1.14 ± 0.18 | 1.03 ± 0.27 | 1 (active)
16 | Clc1cnc(NC2CCN(c3ncnc4c3CCCC4)CC2)nc1 | 0.969 ± 0.043 | 1.08 ± 0.089 | 1.55 ± 0.24 | 0.698 ± 0.032 | 1.16 ± 0.21 | 1.29 ± 0.47 | 0.954 (active)
17 | COc1ccc(NC(=O)c2ccc(C(=N)N(C)C)cc2)c(C(=O)Nc2ccc(Cl)cn2)c1 | 0.892 ± 0.33 | 1.18 ± 0.061 | 1.1 ± 0.11 | 0.837 ± 0.043 | 1.05 ± 0.13 | 1.22 ± 0.26 | 0.994 (active)
18 | Nc1ncnc2c1nc(S)n2C1OC(CO)C(O)C1O (centres undefined) | 0.775 ± 0.061 | 0.9 ± 0.082 | 0.951 ± 0.11 | 0.957 ± 0.051 | 1.15 ± 0.067 | 1.27 ± 0.14 | 1.02 (active)
19 | O=C(Nc1nccs1)c1ccc2c(c1)C(=O)N(CC1CCCO1)C2=O (centres undefined) | 1.12 ± 0.11 | 0.919 ± 0.088 | 0.975 ± 0.028 | 0.997 ± 0.037 | 1.04 ± 0.054 | 1.14 ± 0.13 | 0.997 (active)
20 | CCC(C(=O)N1CCN(CCn2ccnc2-c2ccccc2)CC1)c1ccccc1 (centres undefined) | 0.982 ± 0.17 | 0.999 ± 0.14 | 1.24 ± 0.076 | 1 ± 0.13 | 1.04 ± 0.24 | 0.956 ± 0.4 | 0.984 (active)
21 | COc1cc2ncnc(Nc3ccc(F)c(Cl)c3)c2cc1NC(=O)/C=C/CN1CCCCC1 | 0.666 ± 0.32 | 0.936 ± 0.083 | 0.989 ± 0.081 | 0.486 ± 0.026 | 0.958 ± 0.2 | 0.861 ± 0.22 | 0.988 (active)
22 | CCOP(C)(=O)C(c1ccccc1)N(C)S(C)(=O)=O (centres undefined) | 1.01 ± 0.089 | 1.04 ± 0.058 | 1.03 ± 0.062 | 1.03 ± 0.046 | 1.66 ± 0.19 | 1.22 ± 0.17 | 1.01 (active)
23 | CCCC(=O)Nc1ncnc2c1ncn2[C@@H]1O[C@@H]2OP(=O)([O-])OC[C@H]2[C@H]1OC(=O)CCC [Prestw-813] | 1.27 ± 0.12 | 1.14 ± 0.079 | 1.14 ± 0.12 | 0.991 ± 0.056 | 1.41 ± 0.14 | 1.21 ± 0.16 | 1 (active)
24 | CCc1nc(N)nc(N)c1-c1ccc(Cl)cc1 | 1.23 ± 0.11 | 1.07 ± 0.054 | 1.03 ± 0.054 | 0.941 ± 0.052 | 0.974 ± 0.07 | 0.865 ± 0.075 | 0.964 (active)
25 | CC(C(=O)O)c1ccc2c(c1)[nH]c1ccc(Cl)cc12 (centres undefined) | 0.96 ± 0.15 | 1.13 ± 0.24 | 0.879 ± 0.064 | 0.937 ± 0.054 | 1.19 ± 0.2 | 1.05 ± 0.16 | 1 (active)
26 | CCCCc1oc2ccc(NS(C)(=O)=O)cc2c1C(=O)c1ccc(OCCCN(CCCC)CCCC)cc1.Cl | 0.403 ± 0.048 | 0.998 ± 0.099 | 1.3 ± 0.14 | 0.945 ± 0.067 | 1.2 ± 0.12 | 1.27 ± 0.18 | 0.29 (inactive)
27 | CC(=O)N(C=Cc1cc[n+](CCCS(=O)(=O)[O-])c2ccccc12)c1ccccc1 | 0.982 ± 0.1 | 1.05 ± 0.063 | 0.908 ± 0.094 | 1.01 ± 0.052 | 1.57 ± 0.16 | 1.25 ± 0.25 | 1.01 (active)
